Assay [1] in a line: qHTS assay to identify small molecule HDAC inhibitors (AID 1259364).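 Further: wild-type HCT-116 cells with endogenous class I/II HDAC activity; top concentration of the series differs between compounds; nearly all actives have a fitted effect of over 45% in size.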 The method, boiled down: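 Read-out: luminescence of HDAC-Glo I/II reagent, 30 min RT, reflecting class I/II deacetylase activity in whole HCT-116 cells pre-exposed 2 h to DMSO-dissolved compounds.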
(qHTS replaces the single test concentration by a dilution series.)

A short description of assay [2]: qHTS assay to identify small molecule HDAC inhibitors - cell viability counter screen (AID 1259365). Further: series mostly up to about 92 µM; nearly all actives have a fitted effect of over 50% in size. Put shortly: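 Following a 2hr exposure of overnight-plated wild-type HCT-116 cells to DMSO-delivered compounds, CellTiter-Glo was added and luminescence recorded after 30min at room temperature.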
The nature of assay [3]: qHTS assay to identify small molecule agonists of the sonic hedgehog signaling (Shh) pathway - cell viability counter screen (AID 1259366). Further: nearly all actives have a fitted effect of over 50% in size. The method, boiled down:
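After a 4hr attachment at 37C, NIH/3T3 cells bearing an integrated Gli1-driven luciferase reporter were dosed with compounds. Treatment lasted 24hr, with the final hour including CellTiter-Fluor for a fluorescence viability measurement.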

Assay [4] can be described thus: qHTS assay to identify small molecule antagonists of the sonic hedgehog signaling (Shh) pathway - cell viability counter screen (AID 1259367). Further: nearly all actives have a fitted effect of over 55% in size. The method, boiled down:
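NIH/3T3-derived Gli1-Luc reporter cells, 2,000/well, plated 4 hr before compound addition, then stimulated with conditioned medium for 24 hr at 37C. Viability measured in the same wells by CellTiter-Fluor fluorescence, reagent added at 23 hr for 1 hr.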

The nature of assay [5]: qHTS assay to identify small molecule agonists of the sonic hedgehog signaling (Shh) pathway (AID 1259368; calls by dose curve;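 further: NIH/3T3-derived 3T3Gli1-Luc cells carrying a stable Gli1-driven firefly luciferase reporter; series mostly up to about 92 µM; nearly all actives have a fitted effect of over 15% in size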). Put shortly:
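A Gli1 transcriptional response element controlled firefly luciferase in 3T3Gli1-Luc cells. Compounds and a positive control were added 4 hr after plating, and cells were incubated a further 24 hr at 37 C before luminescence detection.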

Assay [6] is described as follows: qHTS assay to identify small molecule antagonists of the sonic hedgehog signaling (Shh) pathway (AID 1259369; calls by dose curve; further: nearly all actives have a fitted effect of over 45% in size; further: potency means the concentration at half of the fitted maximal effect). Put shortly: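 For antagonist detection, the reporter line received test compounds together with conditioned medium, incubated 24hr at 37 C, 5% CO2, then luminescence was recorded following 30min room-temperature luciferase reagent incubation.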
Assay [7] in a line: qHTS assay to identify small molecule agonists of the androgen receptor (AR) signaling pathway in the presence of an antagonist - cell viability counter screen (AID 1259379).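 Further: MDA-kb2 human breast cancer cells carrying an MMTV luciferase reporter; series mostly up to about 92 µM; nearly all actives have a fitted effect of over 25% in size.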 Put shortly:
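Seed MDA-kb2 at 3,000 cells/well; incubate 5 hr, 37C, 0% CO2. Add nilutamide to 3.0uM final, then pin compounds at 15 concentrations. Incubate 16 hr. Add CellTiter-Fluor at 15 hr, read fluorescence after 1 hr.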

Assay [8] in a line: qHTS assay to identify small molecule agonists of the estrogen receptor beta (ER-beta) signaling pathway - cell viability counter screen (AID 1259380). Further: nearly all actives have a fitted effect of over 30% in size. The method, boiled down:
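CellTiter-Glo read, 30 min RT, same wells as bla assay; cells ER-beta-UAS-bla HEK293T; 16 hr compound, 37C; medium 2% charcoal-stripped FBS.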

The nature of assay [9]: qHTS assay to identify small molecule antagonists of the estrogen receptor beta (ER-beta) signaling pathway - cell viability counter screen (AID 1259382). Further: series mostly up to about 92 µM; nearly all actives have a fitted effect of over 55% in size. The method, boiled down:
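In this multiplexed counter screen, cells were seeded at 2,000 per well in medium with 2% charcoal-stripped FBS and incubated 6 hr before compound and 1nM final E2 were added. Sixteen hours later, ATP-based luminescence reported viability.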

The target of assay [10] is Thyrotropin receptor (Homo sapiens) (UniProt P16473). As to the kind of experiment: qHTS assay to identify small molecule antagonists of the thyroid stimulating hormone receptor (TSHR) signaling pathway (AID 1259385; calls by dose curve; further: nearly all actives have a fitted effect of over 20% in size). Put shortly:
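TSHR-HEK293 cells (800/well) plated 18 h, then compounds with Ro20-1724 and TSH at 1.5 ng/mL final, 30 min at room temperature. cAMP quantified by HTRF (cAMP-d2/anti-cAMP-cryptate, 1 h); 15 concentrations in triplicate.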

A short description of assay [11]: qHTS assay to identify small molecule agonists of the estrogen receptor alpha (ER-alpha) signaling pathway in the presence of an antagonist - cell viability counter screen (AID 1259386).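 Further: series mostly up to about 92 µM; cells exposed to compounds for 22 h at 37 °C before the viability read; nearly all actives have a fitted effect of over 30% in size.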 The method, boiled down: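 Viability counter screen using VM7Luc4E2 (full-length ER-alpha, four ERE-luciferase). The cells were treated with compounds alongside ICI-182,780 10.0nM for 22hr, and live-cell protease fluorescence was quantified with CellTiter-Fluor.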

Assay [12] deals with Progesterone receptor (Homo sapiens) (UniProt P06401). Description: qHTS assay to identify small molecule agonists of the progesterone receptor (PR) signaling pathway (AID 1346784; calls by dose curve; further: nearly all actives have a fitted effect of over 30% in size). Put shortly: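 Using charcoal-stripped serum (2%) to limit endogenous steroids, PR-UAS-bla HEK 293T cells received compounds for 16 hr at 37C after 6 hr plating; beta-lactamase FRET fluorescence was recorded following 2 hr substrate loading at room temperature.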
Progesterone receptor (Homo sapiens), sequence (P06401 whole entry, looked up): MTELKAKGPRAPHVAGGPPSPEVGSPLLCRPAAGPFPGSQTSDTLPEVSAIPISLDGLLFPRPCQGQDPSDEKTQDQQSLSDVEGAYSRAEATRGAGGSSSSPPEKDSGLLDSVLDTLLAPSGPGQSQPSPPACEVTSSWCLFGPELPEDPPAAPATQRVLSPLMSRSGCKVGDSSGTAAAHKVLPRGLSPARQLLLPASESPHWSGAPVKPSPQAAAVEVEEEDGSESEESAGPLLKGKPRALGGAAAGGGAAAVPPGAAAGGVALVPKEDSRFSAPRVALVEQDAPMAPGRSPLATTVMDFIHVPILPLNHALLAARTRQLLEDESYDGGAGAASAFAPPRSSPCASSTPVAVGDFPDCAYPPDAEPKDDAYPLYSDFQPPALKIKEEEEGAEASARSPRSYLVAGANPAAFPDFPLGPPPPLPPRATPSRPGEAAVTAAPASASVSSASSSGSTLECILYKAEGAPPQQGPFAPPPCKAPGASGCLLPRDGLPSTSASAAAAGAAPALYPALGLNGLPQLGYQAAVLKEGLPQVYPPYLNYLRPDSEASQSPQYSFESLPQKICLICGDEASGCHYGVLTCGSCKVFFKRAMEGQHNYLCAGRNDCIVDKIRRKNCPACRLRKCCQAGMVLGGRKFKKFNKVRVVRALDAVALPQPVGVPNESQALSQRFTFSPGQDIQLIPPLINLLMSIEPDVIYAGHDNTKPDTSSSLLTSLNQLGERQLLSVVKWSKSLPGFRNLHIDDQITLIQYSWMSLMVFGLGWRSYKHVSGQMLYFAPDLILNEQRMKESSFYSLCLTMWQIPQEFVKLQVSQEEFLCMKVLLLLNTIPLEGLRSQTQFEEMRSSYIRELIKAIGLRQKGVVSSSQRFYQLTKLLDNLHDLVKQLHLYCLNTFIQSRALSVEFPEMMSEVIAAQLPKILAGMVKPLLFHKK

Assay [13] has the same target. As to the kind of experiment: qHTS assay to identify small molecule antagonists of the progesterone receptor (PR) signaling pathway (AID 1346795; active means well fitted inhibition curve with a large enough effect in the signal ratio in the repeat runs, not every such curve was filed as active; the % refers to the signal ratio; further: potency means the concentration at half of the fitted maximal effect). The method, boiled down: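 Inhibition of R5020-induced (1 nM final) beta-lactamase reporter signal in PR-UAS-bla HEK293T cells was scored by FRET fluorescence after overnight (16 hr) compound treatment.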
The nature of assay [14]: qHTS assay to identify small molecule antagonists of the progesterone receptor (PR) signaling pathway - cell viability counter screen (AID 1346798). Further: series mostly up to about 92 µM; nearly all actives have a fitted effect of over 50% in size. The method, boiled down: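 ATP content as viability readout: CellTiter-Glo luminescence, 30 min room temperature, in PR-UAS-bla HEK293T cells after 16 hr compound/R5020 treatment at 37C and 5% CO2.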
Assay [15] can be described thus: qHTS assay to identify small molecule agonists or antagonists of the thyroid stimulating hormone receptor (TSHR) signaling pathway - wild type cell line counter screen (AID 1259384; calls by dose curve). The method, boiled down:
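Wild-type Hek293 cells, 800/well, 18 h at 37C, then compound with Ro20-1724 for 30 min RT. cAMP by HTRF (cAMP-d2/anti-cAMP cryptate), 1 h RT, fluorescence read. 15 concentrations, triplicates.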

For assay [16], the target named is Estrogen receptor beta (Homo sapiens) (UniProt Q92731). As to the kind of experiment: qHTS assay to identify small molecule agonists of the estrogen receptor beta (ER-beta) signaling pathway (AID 1259377; active means well fitted activation curve with a large enough effect in the signal ratio in the repeat runs, not every such curve was filed as active; the % refers to the signal ratio; further: potency means the concentration at half of the fitted maximal effect). Put shortly:
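In HEK293T cells bearing a UAS-beta-lactamase reporter under ER-beta control, DMSO-delivered compounds were incubated for 16 hr at 37C. Activity was detected as fluorescence 2 hours after LiveBLAzer B/G FRET substrate addition.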

Assay [17] has the same target. As to the kind of experiment: qHTS assay to identify small molecule antagonists of the estrogen receptor beta (ER-beta) signaling pathway (AID 1259378; active means well fitted inhibition curve with a large enough effect in the signal ratio in the repeat runs, not every such curve was filed as active; the % refers to the signal ratio). The method, boiled down:
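ER-beta-UAS-bla HEK293T cells in 2% charcoal-stripped FBS medium treated with compound plus 1nM final 17-beta-estradiol for 16 hr at 37C. Beta-lactamase reporter read by FRET substrate fluorescence after 2 hours at room temperature.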

Assay [18] concerns the target Androgen receptor (Homo sapiens) (UniProt P10275). As to the kind of experiment: qHTS assay to identify small molecule agonists of the androgen receptor (AR) signaling pathway in the presence of an antagonist (AID 1259381; calls by dose curve; further: nearly all actives have a fitted effect of over 15% in size). Put shortly: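 Test compounds at 15 concentrations were incubated for 16hr with MDA-kb2 reporter cells in presence of 3.0uM nilutamide (final). Signal: ONE-Glo luciferase luminescence.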

Where “and” joins values, the source holds several entries; their conditions need not be identical. Equal values may be shown once. Inconclusive results are not listed. The source holds several records for some structures; these can differ, active in one and inactive in another. Calls of active or inactive are those of the source. Unless noted, the call rests on the fitted dose curve; in most records, active means well fitted curve in the direction sought with a large enough effect in the repeat runs; inconclusive means weak or mixed curves; inactive means no such curve, though single readings can be large; an effect the other way counts as inactive or inconclusive.

Thyrotropin receptor (Homo sapiens), sequence (P16473 whole entry, looked up): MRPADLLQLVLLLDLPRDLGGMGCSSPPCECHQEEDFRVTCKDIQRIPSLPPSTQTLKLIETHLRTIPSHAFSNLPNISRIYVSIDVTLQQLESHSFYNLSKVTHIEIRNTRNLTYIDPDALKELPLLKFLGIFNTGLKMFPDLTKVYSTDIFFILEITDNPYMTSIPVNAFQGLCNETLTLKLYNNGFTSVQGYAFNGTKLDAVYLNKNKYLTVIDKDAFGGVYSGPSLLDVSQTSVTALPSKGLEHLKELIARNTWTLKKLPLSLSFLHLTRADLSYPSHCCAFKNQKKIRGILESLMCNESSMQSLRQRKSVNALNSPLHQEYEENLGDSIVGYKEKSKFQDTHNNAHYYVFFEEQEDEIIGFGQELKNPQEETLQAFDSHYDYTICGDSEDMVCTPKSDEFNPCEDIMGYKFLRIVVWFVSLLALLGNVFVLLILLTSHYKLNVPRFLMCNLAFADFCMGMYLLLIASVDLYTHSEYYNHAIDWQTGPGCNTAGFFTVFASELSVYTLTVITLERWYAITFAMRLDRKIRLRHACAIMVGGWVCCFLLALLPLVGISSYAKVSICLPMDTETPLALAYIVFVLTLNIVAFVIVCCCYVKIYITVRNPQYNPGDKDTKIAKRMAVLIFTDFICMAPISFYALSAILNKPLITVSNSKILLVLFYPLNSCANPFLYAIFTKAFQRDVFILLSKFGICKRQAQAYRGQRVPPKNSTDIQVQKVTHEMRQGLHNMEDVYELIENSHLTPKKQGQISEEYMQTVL
Estrogen receptor beta (Homo sapiens), sequence (Q92731 whole entry, looked up): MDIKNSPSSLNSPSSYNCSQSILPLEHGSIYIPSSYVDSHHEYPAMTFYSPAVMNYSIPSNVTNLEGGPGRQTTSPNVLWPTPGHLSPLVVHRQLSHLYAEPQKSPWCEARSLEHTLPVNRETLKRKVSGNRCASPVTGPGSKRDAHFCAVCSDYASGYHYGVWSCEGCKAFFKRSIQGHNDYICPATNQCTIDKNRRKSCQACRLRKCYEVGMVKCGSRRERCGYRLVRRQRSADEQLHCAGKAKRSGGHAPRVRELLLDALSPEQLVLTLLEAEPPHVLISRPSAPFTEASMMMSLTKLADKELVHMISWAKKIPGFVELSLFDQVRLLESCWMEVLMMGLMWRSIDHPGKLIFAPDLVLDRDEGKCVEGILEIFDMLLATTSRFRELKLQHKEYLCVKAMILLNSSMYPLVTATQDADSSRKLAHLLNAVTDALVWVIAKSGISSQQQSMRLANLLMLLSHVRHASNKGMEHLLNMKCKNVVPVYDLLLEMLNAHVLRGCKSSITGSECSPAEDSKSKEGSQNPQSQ
Androgen receptor (Homo sapiens), sequence (P10275 whole entry, looked up): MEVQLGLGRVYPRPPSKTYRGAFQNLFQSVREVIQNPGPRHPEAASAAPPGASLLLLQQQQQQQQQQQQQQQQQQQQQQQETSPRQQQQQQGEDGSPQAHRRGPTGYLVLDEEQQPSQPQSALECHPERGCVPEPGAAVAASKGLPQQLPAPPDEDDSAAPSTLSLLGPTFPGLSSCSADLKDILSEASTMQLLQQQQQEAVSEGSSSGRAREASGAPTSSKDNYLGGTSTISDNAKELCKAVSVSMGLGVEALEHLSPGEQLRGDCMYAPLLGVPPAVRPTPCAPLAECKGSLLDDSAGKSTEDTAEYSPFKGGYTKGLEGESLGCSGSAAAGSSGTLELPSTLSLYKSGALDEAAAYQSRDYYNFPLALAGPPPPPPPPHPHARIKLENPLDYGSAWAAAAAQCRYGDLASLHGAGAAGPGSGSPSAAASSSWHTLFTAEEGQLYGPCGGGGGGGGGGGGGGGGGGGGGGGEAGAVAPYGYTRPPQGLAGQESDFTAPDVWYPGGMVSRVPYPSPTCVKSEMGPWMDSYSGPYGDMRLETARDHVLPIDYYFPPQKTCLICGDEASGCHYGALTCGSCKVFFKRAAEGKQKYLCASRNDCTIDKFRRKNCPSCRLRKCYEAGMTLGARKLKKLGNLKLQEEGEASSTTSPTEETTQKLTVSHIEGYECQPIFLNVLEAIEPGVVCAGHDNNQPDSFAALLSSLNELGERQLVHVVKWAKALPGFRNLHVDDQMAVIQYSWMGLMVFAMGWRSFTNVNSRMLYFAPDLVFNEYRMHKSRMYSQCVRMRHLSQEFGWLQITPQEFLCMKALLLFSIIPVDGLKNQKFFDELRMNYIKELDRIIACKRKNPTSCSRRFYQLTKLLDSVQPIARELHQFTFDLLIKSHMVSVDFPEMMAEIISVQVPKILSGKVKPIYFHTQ

Regarding `c1ccc2c(c1)Oc1ccccc1O2`, the Potency entry in assay [1], in assay [3], in [4], in assay [6], in assay [8] and in assay [9] was “inactive” in each case. Further, the Potency result in assay [10], in assay [13] and in assay [14] was “inactive” in each case. Also, the call in assay [2], in assay [5], in [7], in assay [11] and in assay [12] was inactive.

Take `C#CC(C)(C)NC(=O)c1cc(Cl)cc(Cl)c1`: the Potency result in assay [1], in assay [3], in [4], in assay [6], in assay [8] and in assay [9] was “inactive” throughout. Also, the Potency entry in [10], in assay [13] and in assay [14] was “inactive” each time. Further, the compound was called inactive in [2], in assay [5], in assay [7], in assay [11] and in assay [12].

Turning to `Oc1ccccc1Cl`, the Potency entry in assay [1], in [3], in [4], in assay [6], in assay [8] and in [9] was “inactive” each time. In addition, the Potency result in assay [10], in assay [13] and in assay [14] was “inactive” each time. Also, the compound was classed as inactive in assay [2], in [5], in [7], in assay [15], in assay [11] and in [12].

On to `Clc1ccccc1Cl`, for which the Potency result in assay [1], in assay [3], in assay [4], in assay [6], in assay [16] and in [8] was “inactive” in each case. The Potency result in [9], in assay [10], in assay [13] and in assay [14] was “inactive” throughout. Also, the outcome in assay [2], in assay [5], in assay [17], in assay [7], in assay [11] and in assay [12] was inactive.

Consider `CC(C)C#N`, for which the Potency entry in assay [1], in assay [3], in [4], in [6], in [8] and in [9] was “inactive” throughout. Further, the Potency result in [10], in [13] and in [14] was “inactive” throughout. Besides, the compound was called inactive in [2], in assay [5], in [7], in assay [15], in assay [11] and in assay [12].

Turning to `CCNc1nc(NC(C)C)nc(SC)n1`, the Potency entry in [1], in assay [3], in assay [4], in assay [6], in [16] and in [8] was “inactive” each time. The Potency entry in assay [9], in assay [10], in [13] and in [14] was “inactive” throughout. For the same compound, the result in assay [2], in assay [5], in assay [17], in assay [7], in assay [18] and in assay [15] was inactive. Moreover, the outcome in [11] and in assay [12] was inactive.

Take `CCC(C)(CC)c1cc(NC(=O)c2c(OC)cccc2OC)on1`: the Potency entry in assay [1], in assay [3], in assay [4], in assay [16], in assay [8] and in assay [9] was “inactive” each time. In addition, the outcome in assay [2], in [5], in [7], in assay [11] and in [12] was inactive. Also, the Potency in [6] is 6.88 µM (active).

For `COC(=O)c1ccccc1N`, the Potency result in [1], in assay [3], in assay [4], in [6], in assay [16] and in [8] was “inactive” throughout. In addition, the Potency entry in [9], in assay [10], in [13] and in assay [14] was “inactive” throughout. For the same compound, the call in assay [2], in assay [5], in assay [17], in [7], in [15] and in assay [11] was inactive. In assay [12], the call was inactive.

For `O=[N+]([O-])c1ccc(Oc2ccc(Cl)cc2Cl)cc1`, the Potency entry in assay [1], in assay [3], in assay [4], in assay [6], in assay [8] and in [9] was “inactive” each time. For the same compound, the Potency result in [10] is “inactive”. Further, the compound was called inactive in [2], in [5], in assay [17], in [7], in assay [11] and in [12]. For the same compound, the Potency is 61.4 µM (active) and inactive in assay [16]; 15.4 µM (active) and 9.69 µM (active) in assay [13].

In the case of `Nc1ccc(Oc2ccc(N)cc2)cc1`, the Potency entry in [1], in assay [3], in assay [4], in [6], in assay [16] and in assay [9] was “inactive” each time. The Potency result in assay [10], in [13] and in assay [14] was “inactive” throughout. Further, the outcome in [2], in [5], in assay [7], in assay [11] and in [12] was inactive.

With `CC(NC(C)(C)C)C(=O)c1cccc(Cl)c1` (configuration not stated), the Potency result in assay [1], in assay [3], in [4], in [6], in [9] and in assay [13] was “inactive” each time. The Potency entry in assay [14] was “inactive”. Further, the compound was called inactive in [2], in assay [5], in [7], in assay [11] and in assay [12].

The values above are taken from PubChem BioAssay (Tox21).
